Source: PubChem BioAssay
Sampled rows, rich in hits. Any-hit rate of the full collection: about 12%.
Sm TGR block: inhibitors of Schistosoma mansoni thioredoxin glutathione reductase; Potency, µM (highest dose often 114 µM), most hits filed as inhibitors; purified TGR, DTNB reduction, TNB absorbance 405 nm; 360,000 tested, 3% active; AID 485364; further: nearly all actives have a fitted effect of over 60% in size
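TGR 20 nM + NADPH 100 uM (dispensed conc.), cpd preinc 15 min RT; start with NADPH (500 uM addition) then DTNB (15 mM addition). Kinetic TNB absorbance, 405 nm filter. Four-parameter Hill fit across titration.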
Pf growth 48h: inhibits P. falciparum growth in the first generation, 48 h. Potency, µM (highest dose often 28.7 µM), actives largely listed as inhibitors. 310,000 tested, 5.9% active. AID 504832. P. falciparum luciferase growth in erythrocytes, 48 h
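In quantitative HTS format, infected erythrocytes bearing luciferase-reporter parasites were treated for a single generation at 37 C. Luminescence after adding detection reagent served as the growth measure.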
SARS PLP yeast: inhibitors of SARS-CoV papain-like protease in yeast; AID 485353; 330,000 tested, 0.19% active; S. cerevisiae expressing SARS-CoV PLpro, growth rescue; Potency, µM (titrated, usually from 32.9 µM), usual class: activators; calls by dose curve; further: nearly all actives have a fitted effect of over 55% in size
Pf growth 96h: P. falciparum growth inhibition at 96 hours | Potency, µM (top dose mostly 28.7 µM), usual class: inhibitors | AID 504834 | P. falciparum luciferase reporter growth, 96 h | 320,000 tested, 6.9% active
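P. falciparum expressing integrated firefly luciferase grown in erythrocytes (2% hematocrit, 0.05% parasitemia final) with compounds for 96 hours at 37 C, 5% CO2. Growth inhibition read as loss of luminescence after adding luciferase detection reagent.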
Hits are given with their value; [ ] = remark or other dose. Unless noted, the call rests on the fitted dose curve; in most records, active means well fitted curve in the direction sought with a large enough effect; inconclusive means small, poorly fitted or top-dose-only effect, or another doubt; inactive means no such curve, though single readings can be large; an effect the other way counts as inactive or inconclusive.

COC(=O)C(C)Sc1nnc2n(-c3cccc(C)c3)c(=O)c3c4c(sc3n12)CCCC4 (centres undefined) was read as Sm TGR block inactive, Pf growth 48h 10µM, SARS PLP yeast inactive and Pf growth 96h 12µM.
`O=C(NCc1ccc(F)c(F)c1)C1CCC(=O)N(CCc2ccccc2)C1` (centres undefined) gave Sm TGR block inactive, Pf growth 48h inactive, SARS PLP yeast inactive and Pf growth 96h inconclusive.
Screening CCOC(=O)C1CCCN(c2ccc(NC(=O)c3snc4c(=O)[nH]c(C)nc34)cc2)C1 (centres undefined) returned Sm TGR block inactive, Pf growth 48h inconclusive, SARS PLP yeast inactive and Pf growth 96h 0.93µM.
For CC(C)[C@@H](CSc1ccccc1)N1CCN(Cc2ccccc2)CCC1=O the results were Sm TGR block inactive, Pf growth 48h 15µM, SARS PLP yeast inactive and Pf growth 96h inactive.
Screening COc1ccc(OC)c(CCNC(=O)C(C)n2nc(C)c3c(C)n(-c4ccccc4)nc3c2=O)c1 (centres undefined) returned Sm TGR block inactive, Pf growth 48h inactive, SARS PLP yeast inactive and Pf growth 96h 12µM.
`Cc1ccc2c(=O)cc(C(=O)NCc3ccccc3)oc2c1C` gave Sm TGR block inactive, Pf growth 48h inactive, SARS PLP yeast inactive and Pf growth 96h inactive.
O=C(NCCCn1cccn1)C1CCC(=O)N(Cc2cccc(C(F)(F)F)c2)C1 (centres undefined) was read as Sm TGR block inactive, Pf growth 48h inactive, SARS PLP yeast inactive and Pf growth 96h inactive.
Screening C[C@H](CO)NC(=O)[C@H](C)[C@H]1C[C@]1(C)[C@H](NC(=O)OCc1ccccc1)c1ccccc1 returned Sm TGR block inactive, Pf growth 48h inactive, SARS PLP yeast inactive and Pf growth 96h inactive.
Nc1c2c(nc3c1CCC3)CCCC2 was read as Sm TGR block inactive, Pf growth 48h 4.8µM, SARS PLP yeast inactive and Pf growth 96h 3.8µM.
C/C(=N\NC(=S)NC1CCCCC1)c1ccc(OC(F)F)cc1OC(F)F was read as Sm TGR block inactive, Pf growth 48h inconclusive, SARS PLP yeast inactive and Pf growth 96h inconclusive.
`CCc1cccc(NC(=O)CCNS(=O)(=O)c2ccc3c(c2)oc(=O)n3C)c1` gave Sm TGR block inactive, Pf growth 48h inactive, SARS PLP yeast inactive and Pf growth 96h inconclusive.
N#Cc1c(N)nc(SCC(=O)OCc2ccccc2)c(C#N)c1-c1ccco1 was read as Sm TGR block inactive, Pf growth 48h inconclusive, SARS PLP yeast inactive and Pf growth 96h 4.1µM.
Screening COc1ccc(C(=O)CCN2CCN(c3ccc(OC)cc3)CC2)cc1 returned Sm TGR block inactive, Pf growth 48h inactive, SARS PLP yeast inactive and Pf growth 96h inactive.
COc1ccc(CNC(=O)CN(c2cc(C(F)(F)F)ccc2Cl)S(C)(=O)=O)cc1 was read as Sm TGR block inactive.
Screening O=C(NCCc1ccccc1F)C1CCC(=O)N(Cc2ccc(Cl)cc2)C1 (centres undefined) returned Sm TGR block inactive, Pf growth 48h inactive, SARS PLP yeast inactive and Pf growth 96h inactive.
CCOC(=O)c1cc(OC(=O)c2ccccc2OC)n(-c2ccccc2)n1 was read as Sm TGR block 35.5µM, SARS PLP yeast inactive and Pf growth 96h inactive.
`COc1cc(OC)c(OC)cc1CN1CCN(c2ccc(F)cc2)CC1` gave Sm TGR block inactive, Pf growth 48h inactive, SARS PLP yeast inactive and Pf growth 96h inactive.
COc1cc(C2C(C#N)=C(N)N(N(C)C)C3=C2C(=O)CCC3)ccc1O (centres undefined) was read as Sm TGR block inactive, Pf growth 48h inactive[0.00184 µM], SARS PLP yeast inactive and Pf growth 96h inactive.
Screening COC(=O)C1=C(O)/C(=C\c2cc(C)n(-c3ccccc3C)c2C)N=C1C returned Sm TGR block 25µM, SARS PLP yeast inactive and Pf growth 96h inconclusive.
For O=C(Cn1nnc(-c2ccccc2)n1)N/N=C/c1cc([N+](=O)[O-])ccc1O the results were Sm TGR block inactive, Pf growth 48h inactive, SARS PLP yeast inconclusive and Pf growth 96h 10µM.
For C[C@@H](C(=O)Nc1ccc2ccccc2c1)[C@H]1C[C@]1(C)[C@H](NC(=O)OCc1ccccc1)c1ccccc1 the results were Sm TGR block inactive, Pf growth 48h inconclusive, SARS PLP yeast inconclusive and Pf growth 96h 10µM.
For CN(C)c1ccc(C(=O)N(Cc2ccccc2)Cc2ccccc2)cc1 the results were Sm TGR block inactive, Pf growth 48h inactive, SARS PLP yeast inactive and Pf growth 96h 15µM.
CCOc1ccc(S(=O)(=O)NCc2ccco2)cc1 was read as Sm TGR block inactive, Pf growth 48h inactive and Pf growth 96h inactive.
O=C(NCc1ccccc1F)C(=O)NCC(c1ccco1)S(=O)(=O)c1ccccc1 (centres undefined) was read as Sm TGR block inactive.
COc1ccc(-c2nnc(SCc3cc(=O)c4cc(C)cc(C)c4[nH]3)n2C)cc1 was read as Sm TGR block inactive.
Screening Cc1ccccc1-n1c(O)c(/C=C2/C(c3ccccc3)=Nc3ccccc32)c(=O)[nH]c1=O returned Sm TGR block inactive, Pf growth 48h 12µM, SARS PLP yeast inactive and Pf growth 96h inactive.
Screening O=C(Nc1cccc(Cl)c1)NC1CCN(C2CCCCC2)C1 (centres undefined) returned Sm TGR block inactive, Pf growth 48h inconclusive, SARS PLP yeast inactive and Pf growth 96h 11.7µM.
`COc1cccc(NC(=O)CCN2CCN(c3ccccc3F)CC2)c1` gave Sm TGR block inactive, Pf growth 48h inactive, SARS PLP yeast inconclusive and Pf growth 96h 12µM.
`O=S(=O)(CCc1ccncc1)c1ccc(Cl)cc1` gave Sm TGR block inconclusive, Pf growth 48h inactive, SARS PLP yeast inactive and Pf growth 96h inactive.
`O=C(NCc1cccc(F)c1)c1cccc(NC(=O)c2nsc3ccccc23)c1` gave Sm TGR block inactive.
Screening CN(C)c1cccc(C(=O)NCc2ccc3c(c2)OCO3)c1 returned Sm TGR block inactive, Pf growth 48h inconclusive, SARS PLP yeast inactive and Pf growth 96h inconclusive.
For C/C(=N\NC(=S)NC(C)C)c1ccccc1OC(F)F the results were Sm TGR block inactive, Pf growth 48h inactive, SARS PLP yeast inactive and Pf growth 96h 8.3µM.
`CCOc1ccc(S(=O)(=O)NCC(c2ccco2)S(=O)(=O)c2ccc(F)cc2)cc1` (centres undefined) gave Sm TGR block 0.316µM.
Cc1ccc(Nc2c(-c3ccc(N(C)C)cc3)nc3ccccn23)cc1 was read as Sm TGR block inactive.
For CCS(=O)(=O)N1CCC(C(=O)NCCC(C)C)CC1 the results were Sm TGR block inactive.
`NC(=O)c1ccc(NC(=O)CN2CCN(c3ccc(Cl)cc3)CC2)cc1` gave Sm TGR block inactive, Pf growth 48h inactive, SARS PLP yeast inactive and Pf growth 96h 11.7µM.
Screening CC(C)Cn1c(SCc2nc3ccccc3c(=O)[nH]2)nc2ccccc2c1=O returned Sm TGR block inactive, Pf growth 48h 7.38µM, SARS PLP yeast inactive and Pf growth 96h inactive.
`COc1cc2c(cc1OC)C(SC)=NC1(CCCC1)C2` gave Pf growth 48h 10µM, SARS PLP yeast inactive and Pf growth 96h inactive.
COC(=O)c1ccccc1NC(=O)CCCn1c(=O)c2cccn2c2cccnc21 was read as Sm TGR block inactive.
